# From PubChem BioAssay
# The source made the active and inactive calls. Unless noted, how the calls were made is not given here.
# Assays:
# [1] = test system: Wnt5a (protein binding on small-molecule microarray); test: Wnt5a binders on small-molecule microarray, primary screen, biophysical, 635/667 nm fluorescence (AID 1142); conditions: 635 nm fluorescence, higher = more signal;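 further: fluorescence read at 667 nm with signal to noise per printed feature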
# [2] = cell viability in Huh7 cells, primary screen, cytotoxicity control for HCV replication inhibitor project, CellTiter-Glo luminescence, basal, 48 h (AID 1143); conditions: Huh7 HCV replicon, higher = more signal, called active from +8 up or from −8 down;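 further: Huh7 hepatoma cells carrying a hepatitis C replication reporter with no stimulus; test concentration not given here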
# [3] = P. aeruginosa biofilm formation inhibitors, primary screen, PAO1 strain, BacTiter-Glo luminescence, LB-PBS (AID 1144); conditions: 12 h, higher = more signal
# [4] = CREB reporter modulators without forskolin, primary screen, cell-based, PC12, CRE-LacZ reporter, unstimulated (AID 1145); conditions: no forskolin, luminescence, 4.5 h, higher = more signal, called active from +8 up or from −8 down
# [5] = CREB reporter modulators under forskolin, primary screen, cell-based, PC12, CRE-LacZ reporter, forskolin-stimulated (AID 1146); conditions: luminescence, 4.5 h, higher = more signal, called active from +8 up or from −8 down;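 further: PC12 cells with 6xCRE LacZ reporter stimulated by forskolin 10 µM; beta-galactosidase reporter signal reflecting CREB driven transcription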
# [6] = molecular target: Streptavidin (Streptomyces avidinii) (UniProt P22629); test: streptavidin binders on small-molecule microarray, primary screen, artefact control for SMM compound annotation, biophysical, 635/667 nm fluorescence (AID 1147); conditions: streptavidin binding, higher = more signal;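 further: signal reflects streptavidin binding to arrayed compounds as a control protein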
# Chain of Streptavidin (Streptomyces avidinii) (P22629 whole entry, looked up): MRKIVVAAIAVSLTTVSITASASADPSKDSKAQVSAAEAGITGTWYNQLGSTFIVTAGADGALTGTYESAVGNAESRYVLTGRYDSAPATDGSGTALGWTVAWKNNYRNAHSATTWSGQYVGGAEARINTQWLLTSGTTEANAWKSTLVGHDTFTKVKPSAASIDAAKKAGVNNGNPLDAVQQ
# [7] = small-molecule binders of probe aInhba, primary screen, biochemical, small-molecule microarray, 635/667 nm fluorescence (AID 1148); conditions: higher = more signal;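 further: score merges 667nm spot fluorescence with signal-to-noise for antibody binding to printed compounds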
# [8] = molecular target: Torsin-1A (Homo sapiens) (UniProt O14656); test: torsin A binders from cell lysate, primary screen, small-molecule microarray, wild-type, 635/667 nm (AID 1149); conditions: COS7 hTOR1A-WT lysate, 635 nm fluorescence, higher = more signal
# Chain of Torsin-1A (Homo sapiens) (O14656 whole entry, looked up): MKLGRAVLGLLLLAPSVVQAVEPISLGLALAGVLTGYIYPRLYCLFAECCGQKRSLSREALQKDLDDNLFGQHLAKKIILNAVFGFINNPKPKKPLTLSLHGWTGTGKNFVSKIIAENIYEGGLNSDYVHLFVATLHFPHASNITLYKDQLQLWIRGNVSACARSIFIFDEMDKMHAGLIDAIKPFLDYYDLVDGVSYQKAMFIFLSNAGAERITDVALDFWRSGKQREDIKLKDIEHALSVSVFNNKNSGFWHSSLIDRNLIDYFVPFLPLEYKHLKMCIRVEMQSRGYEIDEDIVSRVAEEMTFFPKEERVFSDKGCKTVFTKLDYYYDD
# [9] = molecular target: Torsin-1A (Homo sapiens) (UniProt O14656); test: small-molecule binders of mutant TOR1A in lysate, primary screen, cell lysate, small-molecule microarray, COS7 lysate, 635/667 nm fluorescence (AID 1150); conditions: COS7 hTOR1A mutant lysate, 635 nm fluorescence, higher = more signal;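 further: score pools 667 nm emission and signal to noise measuring lysate protein binding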
# [10] = test system: Sonic hedgehog protein (Shh); test: small-molecule binders of Shh protein, primary screen, biochemical, small-molecule microarray, 635/667 nm fluorescence (AID 1151); conditions: small-molecule microarray binding, 635 nm fluorescence; higher = more signal;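 further: Shh protein binding to compounds spotted on small-molecule microarray slides; score combines spot fluorescence intensity with signal-to-noise across triplicate slides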
# [11] = E. coli DRC41 culture turbidity changes, primary screen, E. coli filamentation inducer project, strain DRC41, OD650, 48 h (AID 1152);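 further: E. coli MC1000 strain DRC41 lacking acrAB efflux pump and sulA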; conditions: E. coli DRC41 (acrAB sulA), higher = more signal, called active from +8 up or from −8 down
# [12] = small-molecule binders of probe aLefty1, primary screen, biochemical, small-molecule microarray, 635/667 nm fluorescence (AID 1153); conditions: higher = more signal;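 further: score merges spot fluorescence with signal-to-noise ratio from the scanned slide images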
# [13] = PSAC antagonists in infected red cells, primary screen, cell-based, P. falciparum Indochina, OD700, 1 h (AID 1154); conditions: P. falciparum Indochina infected RBC osmotic lysis, higher = more signal, called active from +8 up or from −8 down
# [14] = PSAC antagonists in infected red cells, primary screen, cell-based, P. falciparum Indochina, OD700, 2 h (AID 1155);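 further: lysis reports solute entry through the parasite surface anion channel PSAC; channel blockers reduce lysis of infected cells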; conditions: P. falciparum Indochina infected erythrocytes, osmotic lysis OD700; higher = more signal, called active from +8 up or from −8 down
# [15] = osmotic lysis modulators in infected erythrocytes, primary screen, PSAC antagonist project, cell-based, P. falciparum Indochina, OD700, 3 h (AID 1156); conditions: higher = more signal, called active from +8 up or from −8 down
# [16] = PSAC antagonists in infected red cells, primary screen, cell-based, P. falciparum Indochina, OD700, 18 h (AID 1157); conditions: P. falciparum Indochina infected erythrocytes, osmotic lysis OD700, 18 h; higher = more signal, called active from +8 up or from −8 down
# [17] = modulators of S6 phosphorylation in cells, primary screen, cell-based, A549, cytoblot, luminescence, serum-stimulated (AID 1158); conditions: A549 phospho-S6 cytoblot, 5 h, higher = more signal;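 further: serum-stimulated A549 lung adenocarcinoma cells; signal is phosphorylated S6 detected by cytoblot immunostaining with HRP secondary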
# [18] = molecular target: NADPH oxidase 2 (Homo sapiens) (UniProt P04839); test: NOX2-dependent H2O2 signal modulators, primary screen, NOX inhibitor project, cell-based, HEK293-NOX2, PMA-stimulated, Amplex Red fluorescence (AID 1159); conditions: 45 min, higher = more signal, called active from +8 up or from −8 down; further: test concentration not given here
# Chain of NADPH oxidase 2 (Homo sapiens) (P04839 whole entry, looked up): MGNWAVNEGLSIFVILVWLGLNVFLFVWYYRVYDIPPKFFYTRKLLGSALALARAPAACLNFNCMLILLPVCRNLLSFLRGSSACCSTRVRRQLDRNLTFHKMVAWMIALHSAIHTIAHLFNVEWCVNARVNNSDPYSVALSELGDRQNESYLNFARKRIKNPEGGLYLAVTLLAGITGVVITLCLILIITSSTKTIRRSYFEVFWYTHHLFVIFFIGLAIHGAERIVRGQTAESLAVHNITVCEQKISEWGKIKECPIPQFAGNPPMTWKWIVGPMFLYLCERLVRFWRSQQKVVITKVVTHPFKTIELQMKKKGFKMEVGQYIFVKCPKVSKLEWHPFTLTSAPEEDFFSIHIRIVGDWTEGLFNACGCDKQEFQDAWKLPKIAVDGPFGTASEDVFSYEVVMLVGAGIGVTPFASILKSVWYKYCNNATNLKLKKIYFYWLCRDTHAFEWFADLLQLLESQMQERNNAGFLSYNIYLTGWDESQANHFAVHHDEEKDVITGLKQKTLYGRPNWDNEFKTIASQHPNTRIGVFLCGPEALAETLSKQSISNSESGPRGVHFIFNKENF
# [19] = molecular target: NADPH oxidase 4 (Homo sapiens) (UniProt Q9NPH5); test: NOX4-dependent H2O2 signal modulators, primary screen, NOX inhibitor project, cell-based, HEK293-NOX4, tetracycline-induced, Amplex Red fluorescence (AID 1160); conditions: 45 min, higher = more signal, called active from +8 up or from −8 down
# Chain of NADPH oxidase 4 (Homo sapiens) (Q9NPH5 whole entry, looked up): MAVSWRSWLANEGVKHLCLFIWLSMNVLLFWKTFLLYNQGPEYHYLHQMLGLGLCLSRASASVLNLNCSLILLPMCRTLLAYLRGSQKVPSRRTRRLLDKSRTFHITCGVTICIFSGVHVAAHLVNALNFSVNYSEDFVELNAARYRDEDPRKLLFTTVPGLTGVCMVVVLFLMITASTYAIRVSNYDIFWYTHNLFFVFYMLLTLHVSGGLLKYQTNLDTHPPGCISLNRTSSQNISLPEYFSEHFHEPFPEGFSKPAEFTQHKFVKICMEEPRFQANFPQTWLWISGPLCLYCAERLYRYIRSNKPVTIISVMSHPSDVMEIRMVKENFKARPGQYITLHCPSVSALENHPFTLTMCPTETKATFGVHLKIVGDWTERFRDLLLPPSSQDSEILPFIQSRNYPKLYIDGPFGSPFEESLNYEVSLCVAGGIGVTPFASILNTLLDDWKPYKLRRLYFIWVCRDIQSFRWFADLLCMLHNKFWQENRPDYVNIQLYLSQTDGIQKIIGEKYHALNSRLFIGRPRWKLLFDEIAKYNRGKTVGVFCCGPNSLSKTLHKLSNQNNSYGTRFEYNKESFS
# [20] = molecular target: NADPH oxidase 5 (Homo sapiens) (UniProt Q96PH1); test: NOX5-dependent H2O2 signal modulators, primary screen, NOX inhibitor project, cell-based, HEK293-NOX5, Amplex Red fluorescence (AID 1161); conditions: HEK293-NOX5, ionomycin, 45 min, higher = more signal
# Chain of NADPH oxidase 5 (Homo sapiens) (Q96PH1 whole entry, looked up): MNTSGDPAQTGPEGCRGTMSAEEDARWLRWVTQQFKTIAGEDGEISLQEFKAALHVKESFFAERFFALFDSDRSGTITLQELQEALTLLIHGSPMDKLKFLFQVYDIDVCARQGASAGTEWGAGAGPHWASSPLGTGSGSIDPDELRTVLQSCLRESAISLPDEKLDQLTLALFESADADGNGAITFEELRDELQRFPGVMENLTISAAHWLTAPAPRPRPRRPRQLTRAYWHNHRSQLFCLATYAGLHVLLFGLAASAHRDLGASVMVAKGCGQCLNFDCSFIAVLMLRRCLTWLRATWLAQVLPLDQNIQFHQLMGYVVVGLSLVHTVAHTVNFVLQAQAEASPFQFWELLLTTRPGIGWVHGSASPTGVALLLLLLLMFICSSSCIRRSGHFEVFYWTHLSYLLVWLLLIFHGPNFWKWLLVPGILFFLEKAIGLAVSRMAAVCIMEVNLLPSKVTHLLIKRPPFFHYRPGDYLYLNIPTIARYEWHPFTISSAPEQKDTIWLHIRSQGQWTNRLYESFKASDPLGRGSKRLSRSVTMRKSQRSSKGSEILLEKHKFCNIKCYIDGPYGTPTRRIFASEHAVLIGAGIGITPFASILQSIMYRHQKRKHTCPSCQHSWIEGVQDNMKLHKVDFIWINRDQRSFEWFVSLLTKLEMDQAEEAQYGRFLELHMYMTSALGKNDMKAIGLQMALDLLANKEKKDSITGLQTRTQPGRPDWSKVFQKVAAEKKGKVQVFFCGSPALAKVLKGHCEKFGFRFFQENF
SMILES,composite z-score [1],z-score [2],z-score [3],z-score [4],z-score [5],composite z-score [6],composite z-score [7],composite z-score [8],composite z-score [9],composite z-score [10],z-score [11],composite z-score [12],z-score [13],z-score [14],z-score [15],z-score [16],z-score [17],z-score [18],z-score [19],z-score [20]
COc1ccc(COC(=O)NN=C2C[C@@H](O)[C@@H](O)[C@@H]3[C@@H]4C(=O)N(C(C)(C)C)C(=O)[C@@H]4CC[C@@H]23)cc1,0.211,0.22 (inactive),0.224 (inactive),0.973 (inactive),0.384 (inactive),0.244,0.0086,0.385,1.47,0.612,0.244 (inactive),-0.328,0.339 (inactive),-0.039 (inactive),-0.609 (inactive),-0.0118 (inactive),1.14,-0.384 (inactive),0.808 (inactive),0.315
COC(=O)CC=C[C@@H](C)[C@@H](C=NOC(C)CN1CCCc2nc(C)c(C)cc21)NS(=O)(=O)c1ccc(C)cc1 (stereo not given in full),0.448,-0.214 (inactive),1.42 (inactive),0.0013 (inactive),0.541 (inactive),-0.176,0.0982,0.308,0.309,0.791,0.364 (inactive),0.119,2.52 (inactive),0.584 (inactive),0.201 (inactive),0.49 (inactive),-0.929,-0.134 (inactive),0.283 (inactive),-0.736
COc1ccc(-c2cnnc(CCCn3ccnc3-c3ccccc3)n2)cc1,0.314,-4.68 (inactive),-0.459 (inactive),1.37 (inactive),-0.631 (inactive),0.22,-0.144,1.56,1.52,0.838,-0.249 (inactive),-0.0576,26.2 (active),9.62 (active),0.886 (inactive),0.982 (inactive),-0.714,1.27 (inactive),-0.372 (inactive),-1.2
CCOC(=O)CCN1C(=O)[C@H]2[C@H]3[C@H](O)[C@H](O)CC(=NNC(=O)OCc4ccccc4)[C@H]3CC[C@H]2C1=O,0.126,-1.31 (inactive),-0.326 (inactive),1.07 (inactive),-0.253 (inactive),-0.362,-0.0781,1.95,2.44,0.968,-0.351 (inactive),-0.0162,0.992 (inactive),0.0095 (inactive),0.0794 (inactive),0.0606 (inactive),-0.707,1.28 (inactive),0.327 (inactive),0.595
CC(C)=NOC[C@@H](O)[C@H]1O[C@@H]2OC(C)(C)O[C@@H]2[C@H]1O,-0.297,0.605 (inactive),0.503 (inactive),-0.473 (inactive),-0.476 (inactive),1.23,0.333,1.34,0.0837,0.785,0.269 (inactive),-0.0501,0.0289 (inactive),0.0612 (inactive),-0.0091 (inactive),0.269 (inactive),0.0226,-0.162 (inactive),-0.514 (inactive),0.0874
CO[C@H]1COC(=O)CC=C[C@@H](C)COC(=O)[C@H]2CCCN2C(=O)CC=C[C@H]1C,0.203,0.0653 (inactive),0.106 (inactive),-0.837 (inactive),-1.05 (inactive),-0.547,-0.108,2.24,2.95,1.79,0.694 (inactive),-0.217,-0.567 (inactive),-0.25 (inactive),-0.521 (inactive),0.0572 (inactive),0.43,-0.166 (inactive),0.32 (inactive),0.364
CCOC(=O)[C@H](Cc1ccccc1)NC(=O)CCC1CC(OC(=O)NCc2ccc3c(c2)OCO3)CC2(CCCC(COC(=O)NCCOC)O2)O1 (stereo not given in full),0.274,-3.06 (inactive),-0.212 (inactive),-0.256 (inactive),0.59 (inactive),0.91,-0.016,0.351,0.291,1.91,-0.11 (inactive),-0.0428,-1.89 (inactive),-1.39 (inactive),0.61 (inactive),-1.67 (inactive),2.53,0.195 (inactive),-0.931 (inactive),-2.16
O=C1[C@H]2[C@H]3[C@H](O)[C@H](O)CC(=NOC[C@@H](O)COCc4ccco4)[C@@H]3CC[C@H]2C(=O)N1Cc1ccc2c(c1)OCO2,0.0191,-0.0292 (inactive),0.878 (inactive),-0.0199 (inactive),0.506 (inactive),-0.436,-0.218,3.38,3,1.55,1.56 (inactive),-0.0984,30 (active),4.77 (inactive),0.826 (inactive),1.01 (inactive),0.236,-2.68 (inactive),0.499 (inactive),0.351
